# Targets with a hit are over-represented here; the source holds about 7,900 in all. About 0.6% of all pairs of compound and target were hits. Unmarked numbers belong to inactive results.
# Legend:
# Assay in all cases: log2 fold change, soluble protein after heating vs DMSO (PISA); higher = thermal stabilisation; K562 cells, 10 uM, 30 min; active = over 0.2 and 3.5 SD of the protein, either way, in both replicates (recomputed)
# erlotinib = compound: C#Cc1cccc(Nc2ncnc3cc(OCCOC)c(OCCOC)cc23)c1 [erlotinib]
# Outline: (§1)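 K562 cells (2×10^6 cells/mL) were treated with 10 μM compound for 30 min, and aliquots were heated for 3 min over 48°C-58°C. Pooled aliquots were extracted in PBS with 0.5% NP-40 at 4°C, and the supernatant after 21,000xg for 90 min was measured by TMTpro 16plex LC-MS/MS with channel sums equalised. Reported thermal stability, relative to control samples and from duplicates, is a log2 fold change.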
# [1] = compound: C/C(=N\NC(=O)C1=CC(=CC=C1)S(=O)(=O)N2CCOCC2)/C3=C(C=CC(=C3)Cl)O
# Outline: as §1
# [2] = compound: C1=CC(=C(C=C1Cl)C2=NC3=NC=CN=C3C(=N2)NC4=CC=NC=C4)F
# Outline: as §1
# [3] = compound: C1=CC(=CC=C1C2=NC3=C(N2)C=C(C=C3)C(=O)N)OC4=CC=C(C=C4)Cl
# Outline: as §1
# [4] = compound: C1=CC2=C(C=CC(=C2)/C=C\3/C(=O)NC(=NCC4=CC=CS4)S3)N=C1
# Outline: as §1
# [5] = compound: C1=CC2=NC=CN=C2C=C1/C=C/3\C(=O)NC(=O)S3
# Outline: as §1
# [6] = compound: C1=CC=C(C=C1)C2=NC(=C(N2)C3=CC=NC=C3)C4=CC(=C(C=C4)Cl)O
# Outline: as §1
# [7] = compound: C1=CC=C2C(=C1)C3=NNC4=CC=CC(=C43)C2=O
# Outline: as §1
# [8] = compound: C1CCN(C1)C(=O)NC2=CC=CC(=C2)NC3=NC=C(C(=N3)NCCC4=CN=CN4)Br
# Outline: as §1
# [9] = compound: C1CN(CCC1(CC2=CC=C(C=C2)Cl)N)C3=NC=NC4=C3C=CN4
# Outline: as §1
# IRAK-1-4 Inhibitor I = compound: C1COCCN1CCN2C3=CC=CC=C3N=C2NC(=O)C4=CC(=CC=C4)[N+](=O)[O-] [IRAK-1-4 Inhibitor I]
# Outline: as §1
# ibrutinib = compound: C=CC(=O)N1CCC[C@@H](n2nc(-c3ccc(Oc4ccccc4)cc3)c3c(N)ncnc32)C1 [ibrutinib]
# Outline: as §1
# [10] = compound: CC(=O)c1cnc2ccc(-c3cc(Cl)c(O)c(Cl)c3)nc2c1N[C@H]1CC[C@H](CN(C)C)CC1
# Outline: as §1
# ralimetinib = compound: CC(C)(C)Cn1c(N)nc2ccc(-c3[nH]c(C(C)(C)C)nc3-c3ccc(F)cc3)nc21 [ralimetinib]
# Outline: as §1
# [11] = compound: CC(C)(O)CC(=O)NCCn1ccc2ncnc(Nc3ccc(Oc4cccc(C(F)(F)F)c4)c(Cl)c3)c21
# Outline: as §1
# [12] = compound: CC(C)C1=C2N=C(C=C(N2N=C1)NCC3=CC=CC=C3)NCCCCCCN
# Outline: as §1
# [13] = compound: CC(C)C[C@@H](C=O)NC(=O)[C@H](CC(C)C)NC(=O)[C@H](CC(C)C)NC(=O)OCc1ccccc1
# Outline: as §1
# pinometostat = compound: CC(C)N(C[C@H]1O[C@@H](n2cnc3c(N)ncnc32)[C@H](O)[C@@H]1O)[C@H]1C[C@@H](CCc2nc3cc(C(C)(C)C)ccc3[nH]2)C1 [pinometostat]
# Outline: as §1
# [14] = compound: CC1=C(C(CC(=O)N1)C2=CC=C(C=C2)C(F)(F)F)C(=O)NC3=C(C=C4C(=C3)C=NN4)F
# Outline: as §1
# [15] = compound: CC1=C(C2=C(C=C1)C(=O)C3=CC=CC=C3N2CCCN)C
# Outline: as §1
# Chain of UniProt Q08945 (Q08945 whole entry, looked up): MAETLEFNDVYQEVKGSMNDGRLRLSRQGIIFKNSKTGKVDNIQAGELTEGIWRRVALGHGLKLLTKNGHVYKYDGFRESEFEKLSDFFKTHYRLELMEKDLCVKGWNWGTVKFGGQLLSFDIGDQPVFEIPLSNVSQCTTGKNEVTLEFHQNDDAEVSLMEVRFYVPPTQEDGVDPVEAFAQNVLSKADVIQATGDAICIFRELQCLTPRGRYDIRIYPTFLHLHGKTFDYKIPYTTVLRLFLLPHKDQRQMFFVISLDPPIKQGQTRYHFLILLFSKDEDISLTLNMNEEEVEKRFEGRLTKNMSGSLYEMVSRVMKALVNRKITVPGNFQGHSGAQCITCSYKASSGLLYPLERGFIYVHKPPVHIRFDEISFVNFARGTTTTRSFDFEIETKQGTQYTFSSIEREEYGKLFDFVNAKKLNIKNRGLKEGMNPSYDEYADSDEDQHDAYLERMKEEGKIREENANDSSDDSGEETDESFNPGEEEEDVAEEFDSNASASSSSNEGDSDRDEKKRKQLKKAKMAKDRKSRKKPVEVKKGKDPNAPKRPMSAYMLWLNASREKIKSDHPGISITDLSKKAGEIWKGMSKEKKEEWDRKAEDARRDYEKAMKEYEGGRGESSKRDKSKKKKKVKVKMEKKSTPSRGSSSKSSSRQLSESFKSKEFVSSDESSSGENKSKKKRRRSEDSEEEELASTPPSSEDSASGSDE
# Chain of UniProt Q66K14 (Q66K14 whole entry, looked up): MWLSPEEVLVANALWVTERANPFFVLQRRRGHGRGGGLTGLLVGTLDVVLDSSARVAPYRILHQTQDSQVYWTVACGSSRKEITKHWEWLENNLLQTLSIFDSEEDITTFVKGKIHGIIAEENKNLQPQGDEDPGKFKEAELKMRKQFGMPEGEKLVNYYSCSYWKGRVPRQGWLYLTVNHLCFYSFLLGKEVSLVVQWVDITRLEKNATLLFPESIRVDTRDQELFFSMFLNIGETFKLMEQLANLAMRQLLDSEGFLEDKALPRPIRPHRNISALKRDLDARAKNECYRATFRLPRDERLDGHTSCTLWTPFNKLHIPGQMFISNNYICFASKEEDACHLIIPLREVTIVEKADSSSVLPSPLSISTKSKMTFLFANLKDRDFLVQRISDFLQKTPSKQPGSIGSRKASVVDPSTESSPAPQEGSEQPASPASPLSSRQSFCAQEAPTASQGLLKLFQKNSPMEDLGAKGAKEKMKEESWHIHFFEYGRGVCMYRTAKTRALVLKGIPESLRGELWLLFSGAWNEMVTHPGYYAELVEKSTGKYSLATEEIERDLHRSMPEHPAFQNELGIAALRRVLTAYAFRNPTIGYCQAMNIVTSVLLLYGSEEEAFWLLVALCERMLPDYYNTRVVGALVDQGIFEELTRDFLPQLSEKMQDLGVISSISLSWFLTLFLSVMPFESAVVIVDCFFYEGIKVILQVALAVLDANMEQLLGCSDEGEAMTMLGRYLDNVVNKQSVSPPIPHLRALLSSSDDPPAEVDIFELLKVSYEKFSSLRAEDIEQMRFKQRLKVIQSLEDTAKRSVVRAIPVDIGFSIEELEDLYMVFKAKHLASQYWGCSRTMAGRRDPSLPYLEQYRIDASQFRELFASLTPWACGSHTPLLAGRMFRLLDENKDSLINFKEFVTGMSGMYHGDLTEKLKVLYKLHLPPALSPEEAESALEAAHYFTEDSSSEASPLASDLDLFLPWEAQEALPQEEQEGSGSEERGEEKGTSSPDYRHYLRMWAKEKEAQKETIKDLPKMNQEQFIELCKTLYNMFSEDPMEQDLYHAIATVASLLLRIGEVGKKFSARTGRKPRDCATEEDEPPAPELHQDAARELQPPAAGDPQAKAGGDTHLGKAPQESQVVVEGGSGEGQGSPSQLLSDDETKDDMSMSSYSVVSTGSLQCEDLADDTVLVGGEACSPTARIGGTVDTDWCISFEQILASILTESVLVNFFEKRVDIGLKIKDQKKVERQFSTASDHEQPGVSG
# Chain of UniProt P42229 (P42229 whole entry, looked up): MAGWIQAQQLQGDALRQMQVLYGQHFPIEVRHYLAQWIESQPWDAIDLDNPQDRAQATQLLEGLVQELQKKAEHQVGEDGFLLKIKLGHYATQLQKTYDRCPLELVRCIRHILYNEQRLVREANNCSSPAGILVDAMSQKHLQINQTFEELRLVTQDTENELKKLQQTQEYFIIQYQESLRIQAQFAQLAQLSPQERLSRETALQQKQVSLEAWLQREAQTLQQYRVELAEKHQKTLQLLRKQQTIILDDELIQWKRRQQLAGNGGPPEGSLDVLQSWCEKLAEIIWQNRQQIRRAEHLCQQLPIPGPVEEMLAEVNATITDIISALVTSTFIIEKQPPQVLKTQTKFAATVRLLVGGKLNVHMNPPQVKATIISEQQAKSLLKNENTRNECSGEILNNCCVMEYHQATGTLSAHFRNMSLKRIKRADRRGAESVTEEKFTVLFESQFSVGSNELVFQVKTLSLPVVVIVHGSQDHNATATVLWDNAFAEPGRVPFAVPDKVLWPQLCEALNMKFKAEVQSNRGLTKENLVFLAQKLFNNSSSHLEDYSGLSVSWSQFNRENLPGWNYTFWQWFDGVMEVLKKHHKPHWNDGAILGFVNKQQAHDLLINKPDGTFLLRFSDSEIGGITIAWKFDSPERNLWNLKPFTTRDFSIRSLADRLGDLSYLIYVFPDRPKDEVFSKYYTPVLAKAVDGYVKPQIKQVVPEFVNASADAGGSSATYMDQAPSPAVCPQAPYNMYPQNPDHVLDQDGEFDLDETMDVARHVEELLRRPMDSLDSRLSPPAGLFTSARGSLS
# Chain of UniProt Q9BZD2 (Q9BZD2 whole entry, looked up): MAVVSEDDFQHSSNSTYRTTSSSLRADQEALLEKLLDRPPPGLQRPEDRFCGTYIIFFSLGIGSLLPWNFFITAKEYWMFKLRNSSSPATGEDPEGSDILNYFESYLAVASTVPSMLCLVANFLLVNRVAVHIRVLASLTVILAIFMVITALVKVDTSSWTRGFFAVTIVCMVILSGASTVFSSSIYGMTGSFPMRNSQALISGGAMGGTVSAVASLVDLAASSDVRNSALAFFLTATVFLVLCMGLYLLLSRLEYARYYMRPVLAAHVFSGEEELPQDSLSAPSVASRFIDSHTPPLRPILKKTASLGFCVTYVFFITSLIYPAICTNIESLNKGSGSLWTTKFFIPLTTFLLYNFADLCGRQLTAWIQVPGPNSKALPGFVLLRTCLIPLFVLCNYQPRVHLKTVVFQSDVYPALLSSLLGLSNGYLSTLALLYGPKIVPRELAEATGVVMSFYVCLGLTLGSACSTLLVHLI
# Chain of UniProt P35270 (P35270 whole entry, looked up): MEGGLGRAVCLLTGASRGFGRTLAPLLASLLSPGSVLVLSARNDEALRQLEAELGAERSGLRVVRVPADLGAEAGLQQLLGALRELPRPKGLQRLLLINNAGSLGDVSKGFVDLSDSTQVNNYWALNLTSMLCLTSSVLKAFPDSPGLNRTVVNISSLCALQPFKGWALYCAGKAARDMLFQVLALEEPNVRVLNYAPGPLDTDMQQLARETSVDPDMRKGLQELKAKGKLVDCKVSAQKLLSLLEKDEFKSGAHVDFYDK
# Chain of UniProt Q92544 (Q92544 whole entry, looked up): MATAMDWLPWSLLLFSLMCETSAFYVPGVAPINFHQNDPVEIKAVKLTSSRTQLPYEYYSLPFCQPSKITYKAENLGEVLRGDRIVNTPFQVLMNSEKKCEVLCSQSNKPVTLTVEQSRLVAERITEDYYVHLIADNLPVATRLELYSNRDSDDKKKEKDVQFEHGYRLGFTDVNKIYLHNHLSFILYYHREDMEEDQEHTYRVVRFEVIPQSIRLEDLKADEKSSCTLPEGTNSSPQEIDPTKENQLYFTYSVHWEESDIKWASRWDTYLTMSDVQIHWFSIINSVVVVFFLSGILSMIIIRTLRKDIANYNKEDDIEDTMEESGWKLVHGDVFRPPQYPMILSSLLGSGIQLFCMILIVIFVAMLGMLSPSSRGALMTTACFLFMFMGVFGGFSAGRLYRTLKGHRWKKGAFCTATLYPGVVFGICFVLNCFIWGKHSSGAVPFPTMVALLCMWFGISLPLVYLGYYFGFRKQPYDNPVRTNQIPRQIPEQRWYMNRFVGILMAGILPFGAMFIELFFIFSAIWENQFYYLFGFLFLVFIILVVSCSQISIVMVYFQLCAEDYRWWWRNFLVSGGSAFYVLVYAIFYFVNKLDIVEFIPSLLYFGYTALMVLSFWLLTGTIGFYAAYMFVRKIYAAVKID
# Chain of UniProt Q86VP1 (Q86VP1 whole entry, looked up): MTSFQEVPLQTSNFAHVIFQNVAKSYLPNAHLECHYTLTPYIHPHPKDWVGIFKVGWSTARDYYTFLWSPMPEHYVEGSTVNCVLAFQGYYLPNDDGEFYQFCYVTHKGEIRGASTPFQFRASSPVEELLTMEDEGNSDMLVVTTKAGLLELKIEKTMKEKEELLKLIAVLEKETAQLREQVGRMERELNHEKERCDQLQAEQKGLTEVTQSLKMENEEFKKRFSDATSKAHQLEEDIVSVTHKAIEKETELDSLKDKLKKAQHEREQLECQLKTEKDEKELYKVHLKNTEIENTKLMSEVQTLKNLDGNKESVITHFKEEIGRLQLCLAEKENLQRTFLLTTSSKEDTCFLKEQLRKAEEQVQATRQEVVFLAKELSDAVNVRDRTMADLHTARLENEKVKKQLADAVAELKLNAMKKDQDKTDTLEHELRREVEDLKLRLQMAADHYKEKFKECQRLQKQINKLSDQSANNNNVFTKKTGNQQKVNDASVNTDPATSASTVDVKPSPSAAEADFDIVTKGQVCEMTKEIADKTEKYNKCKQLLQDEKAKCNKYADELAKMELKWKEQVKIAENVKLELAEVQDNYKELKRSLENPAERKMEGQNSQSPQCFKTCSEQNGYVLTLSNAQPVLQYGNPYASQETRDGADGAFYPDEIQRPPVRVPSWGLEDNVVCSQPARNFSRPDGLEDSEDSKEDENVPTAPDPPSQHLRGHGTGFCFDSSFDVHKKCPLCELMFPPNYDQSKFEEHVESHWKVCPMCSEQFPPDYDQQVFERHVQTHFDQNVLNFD
Target,log2 fold change (erlotinib),log2 fold change [1],log2 fold change [2],log2 fold change [3],log2 fold change [4],log2 fold change [5],log2 fold change [6],log2 fold change [7],log2 fold change [8],log2 fold change [9],log2 fold change (IRAK-1-4 Inhibitor I),log2 fold change (ibrutinib),log2 fold change [10],log2 fold change (ralimetinib),log2 fold change [11],log2 fold change [12],log2 fold change [13],log2 fold change (pinometostat),log2 fold change [14],log2 fold change [15]
TBC1D9B (UniProt Q66K14),0.07,0.001,-0.087,0.072,0.151,-0.092,-0.011,0.021,-0.055,-0.058,0.038,0.079,-0.075,0.071,0.103,-0.133,0.032,0.051,0.02,-0.042
TM9SF4 (UniProt Q92544),-0.015,0.011,-0.006,0.052,-0.054,-0.002,0.008,0.038,-0.012,0.066,-0.006,0.008,-0.016,0.031,-0.006,-0.033,0.029,0.016,-0.015,0.077
SLC29A3 (UniProt Q9BZD2),0.155,0.024,0.028,0.043,0.042,0.098,0.064,0,0.074,0.052,0.01,0.064,0.04,-0.025,0.088,-0.283,0.011,0.02,-0.046,-0.148
SPR (UniProt P35270),0.018,-0.089,-0.01,0.005,0.115,0.016,0.732 (active),0.096,0.02,0.034,0.063,0.04,0.344,0.017,-0.038,0.035,-0.008,-0.053,0.01,0.083
SMAD2 (UniProt Q15796),0.061,0.087,-0.065,0.04,0.069,-0.004,-0.05,-0.045,-0.034,0.019,-0.145,0.05,-0.091,-0.069,-0.088,-0.015,0.124,-0.125,-0.192,0.079
SPG11 (UniProt Q96JI7),0.586,0.148,-0.089,-0.084,0.128,-0.108,-0.275,-0.073,0.405,-0.002,-0.027,0.128,-0.065,-0.151,0.103,0.051,0.405,0.035,0.03,0.097
TAX1BP1 (UniProt Q86VP1),-0.079,-0.005,0.007,0.044,0.035,0.037,-0.044,-0.006,-0.015,-0.027,-0.015,-0.007,-0.195,0.066,-0.008,-0.124,0.076,0.088,0.075,-0.006
TBC1D10B (UniProt Q4KMP7),-0.013,0.063,-0.018,0.039,-0.008,0.036,-0.033,-0.109,-0.024,-0.033,-0.001,0.025,-0.342 (active),0.009,-0.006,-0.027,0.021,0.063,-0.015,0.057
SUN2 (UniProt Q9UH99),-0.067,0.023,-0.031,-0.004,-0.012,0.02,0.005,-0.087,-0.038,-0.017,-0.04,0.056,-0.044,0.072,-0.119,-0.211 (active),0.041,0.027,0.043,-0.117
STAT5A (UniProt P42229),0.033,0.173,0.035,0.048,0.083,0.01,0.06,-0.026,-0.077,-0.028,-0.116,-0.088,-0.164,0.046,0.019,-0.053,0.006,0.033,-0.002,-0.009
THADA (UniProt Q6YHU6),0.039,0.068,0.03,0.035,0.071,0.007,0.029,-0.002,-0.011,-0.006,0.007,-0.026,-0.062,0.053,-0.166,-0.225,-0.071,0.016,-0.05,-0.047
SPAST (UniProt Q9UBP0),0.139,0.129,0.032,-0.046,0.06,0.028,0.007,0.064,-0.048,-0.004,0.054,-0.015,-0.073,0.015,-0.157,-0.063,0.013,0.002,-0.019,0.114
TCERG1 (UniProt O14776),0.072,0.154,0.152,-0.017,0.067,-0.022,0.015,0.027,-0.104,-0.029,-0.062,-0.073,-0.065,-0.035,-0.172,-0.086,-0.041,-0.039,-0.016,0.062
SSRP1 (UniProt Q08945),-0.018,0.143,0.005,0.014,0.029,0.022,-0.016,-0.029,-0.052,0.009,-0.044,-0.037,-0.138,-0.022,-0.008,-0.119,0,-0.036,-0.02,-0.554 (active)
SLC38A9 (UniProt Q8NBW4),0.008,-0.023,-0.018,0.02,0.046,0.063,-0.071,-0.011,-0.042,0.055,-0.028,-0.005,-0.019,0,0.089,-0.368 (active),0.049,-0.023,0.023,-0.1
SRSF10 (UniProt O75494),0.004,-0.284,-0.701 (active),0.035,-0.044,0.048,-0.148,-0.022,0.063,-0.135,-0.179,0.07,-0.047,0.185,0.218,0.002,0.102,0.418,0.205,-0.396
